Assay [1] is described as follows: qHTS assay to identify small molecule antagonists of the estrogen related receptor (ERR) signaling pathway from Tox21 library - cell viability counter screen (AID 1224834). Note: nearly all actives have a fitted effect of over 30% in size. In a few lines: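 CellTiter-Fluor fluorescence measured; ERR cells; 17.5 h compound incubation at 37 C; 30 min reagent step.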
A general note: qHTS replaces the single test concentration by a dilution series.

For assay [2], the target named is Luciferin 4-monooxygenase (Photinus pyralis) (UniProt P08659). Kind of assay: qHTS assay to identify small molecule inhibitors of firefly luciferase (AID 1224835). Note: nearly all actives have a fitted effect of over 25% in size. In a few lines: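 Inhibition of purified Photinus luciferase is measured by luminescence. Substrate levels (D-luciferin, ATP) sit at their KM values. Each compound is tested in a concentration series.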
Chain of Luciferin 4-monooxygenase (Photinus pyralis) (P08659 whole entry, looked up): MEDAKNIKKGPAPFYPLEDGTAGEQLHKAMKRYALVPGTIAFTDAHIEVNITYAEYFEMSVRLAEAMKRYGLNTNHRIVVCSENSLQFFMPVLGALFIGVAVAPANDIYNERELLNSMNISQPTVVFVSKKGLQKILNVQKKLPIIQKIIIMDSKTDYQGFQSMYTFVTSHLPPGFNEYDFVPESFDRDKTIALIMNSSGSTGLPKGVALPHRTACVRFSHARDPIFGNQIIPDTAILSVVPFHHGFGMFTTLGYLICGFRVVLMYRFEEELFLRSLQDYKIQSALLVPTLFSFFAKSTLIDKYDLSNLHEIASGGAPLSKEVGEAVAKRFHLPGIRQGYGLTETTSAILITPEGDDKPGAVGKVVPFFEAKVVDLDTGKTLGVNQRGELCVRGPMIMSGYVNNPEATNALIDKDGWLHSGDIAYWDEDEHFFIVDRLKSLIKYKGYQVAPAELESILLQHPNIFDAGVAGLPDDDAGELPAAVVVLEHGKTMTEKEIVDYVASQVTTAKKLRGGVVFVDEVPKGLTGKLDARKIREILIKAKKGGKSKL

A short description of assay [3]: qHTS assay to identify small molecule antagonists of the constitutive androstane receptor (CAR) signaling pathway - cell viability counter screen (AID 1224837). Note: nearly all actives have a fitted effect of over 45% in size. In a few lines: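 Using CellTiter-Fluor, viability is scored in HepG2 cells stably carrying hCAR and a 2.2kb CYP2B6 reporter after 23 hr compound exposure across 15 concentrations, with CITCO present at 50 nM.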

Assay [4] has as its target Nuclear receptor subfamily 1 group I member 3 (Homo sapiens) (UniProt Q14994). Kind of assay: qHTS assay to identify small molecule antagonists of the constitutive androstane receptor (CAR) signaling pathway (AID 1224838).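 Note: HepG2 cells stably expressing hCAR with CYP2B6 luciferase reporter stimulated by CITCO; nearly all actives have a fitted effect of over 40% in size.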 Note: potency is the fitted concentration of half-maximal effect. The procedure, abridged: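 Reporter luminescence was quantified after 24 h exposure of hCAR/CYP2B6-2.2kb double-stable HepG2 cells to compounds at 15 concentrations in the presence of 50 nM CITCO final.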

The nature of assay [5]: qHTS assay to identify small molecule antagonists of the estrogen related receptor signaling pathway with the pleiotropic PPARgamma coactivator (PGC) from Tox21 10K library - cell viability counter screen (AID 1224840; active = well fitted cell-killing curve with a large enough effect in the repeat runs, not every such curve was filed as active; note: nearly all actives have a fitted effect of over 40% in size). The procedure, abridged:
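Here the PGC/ERR cells serve as a cytotoxicity control: they are exposed to compounds for 17.5 hours at 37 C, and live-cell signal is quantified using CellTiter-Fluor fluorescence.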

The nature of assay [6]: qHTS assay to identify small molecule antagonists of the estrogen related receptor signaling pathway with the pleiotropic PPARgamma coactivator (PGC) from Tox21 10K library (AID 1224841; call rule not given here; note: actives are mostly falling curves and most rising ones were filed inactive; nearly all actives have a fitted effect of over 50% in size; note: potency is the fitted concentration of half-maximal effect). The procedure, abridged:
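Each well held 2,000 PGC/ERR cells, pre-incubated six hours (37 C, 5% CO2). Test substances in DMSO were added by pin tool and left for 18 h at 37 C before luciferase detection by One-Glo.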

Assay [7] addresses Thyrotropin receptor (Homo sapiens) (UniProt P16473). The assay can be described thus: qHTS assay to identify small molecule agonists of the thyroid stimulating hormone receptor (TSHR) signaling pathway (AID 1224843; calls by dose curve; note: nearly all actives have a fitted effect of over 45% in size). The procedure, abridged:
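HEK293 cells stably bearing the thyrotropin receptor were plated at 800 cells/well and challenged with compound (30 min, RT). Accumulated cAMP was quantified via cAMP-d2 competing for cryptate-tagged antibody.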

The nature of assay [8]: qHTS assay to identify small molecule agonists of the hypoxia (HIF-1) signaling pathway - cell viability counter screen (AID 1224844; calls by dose curve; note: nearly all actives have a fitted effect of over 50% in size). In a few lines: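 Multiplexed with the HRE beta-lactamase assay, this viability read used CellTiter-Glo luminescence (30 min, RT) on HRE-bla ME-180 cells treated 17 hrs with compounds in 0.5% dialyzed FBS medium.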
Assay [9] is described as follows: qHTS assay to identify small molecule agonists of H2AX (AID 1224845; active = well fitted activation curve with a large enough effect in the signal ratio in the repeat runs, not every such curve was filed as active; the % refers to the signal ratio). In a few lines: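 Phospho-H2AX Ser139 measured by HTRF (ex 320 nm; em 665 and 620 nm) after 24 hr antibody incubation. Compounds, 15 concentrations, 0.76% DMSO, were applied to CHO-K1 cells for 3hr at 37C before lysis.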
A short description of assay [10]: qHTS assay to identify small molecule agonists of H2AX - cell viability counter screen (AID 1224847; calls by dose curve; note: top concentration of the series differs between compounds; nearly all actives have a fitted effect of over 30% in size). The procedure, abridged:
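Cytotoxicity counter screen in wild-type CHO-K1 cells: a 3 hr compound treatment at 37C across 15 concentrations, followed by CellTiter-Glo luminescence to gauge viable cells.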

Assay [11] in a line: qHTS assay to identify small molecule antagonists of the estrogen related receptor (ERR) signaling pathway from Tox21 library (AID 1224848). Note: nearly all actives have a fitted effect of over 50% in size. In a few lines: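 Reading was by luminescence 30 min after ONE-Glo addition. Before that, ERR cells at 2,000 per well had rested 6 h at 37 C/5% CO2 and then received pin-tooled compounds in DMSO for 18 h at 37 C.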
Assay [12] can be described thus: qHTS assay to identify small molecule agonists of the estrogen related receptor (ERR) signaling pathway from Tox21 library (AID 1224849; calls by dose curve; note: nearly all actives have a fitted effect of over 15% in size). The following applies: ERR reporter cell line, ONE-Glo luciferase, 18 h; at 92.4 µM (top of the series) unless noted. In a few lines:
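Six hours post-seeding at 37 C/5% CO2, ERR cells receive DMSO-solubilised compounds; after 18 h at 37 C, ONE-Glo reagent is applied and luminescence recorded.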

A short description of assay [13]: qHTS RealTime-Glo MT Cell Viability Assay in HepG2 cells - 24 hour (AID 1224867). Note: nearly all actives have a fitted effect of over 50% in size. The procedure, abridged:
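HepG2 suspension premixed with RealTime-Glo reagents is plated at 600 cells per well and left 5 h at 37 C/5% CO2. Compounds in DMSO then go in, and bioluminescence reflecting viable cell number is recorded over 40 h.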

Assay [14] can be described thus: qHTS RealTime-Glo MT Cell Viability Assay in HEK293 cells - 32 hour (AID 1224868). In a few lines: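 Reads taken at 0, 8, 16, 24, 32 and 40 h from the same wells. HEK293 cells (600/well) carried RealTime-Glo reagents from seeding, with compound added after a 5 h settle at 37 C.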
The nature of assay [15]: A CellTox Green Cytotoxicity Assay to monitor cytotoxicity in HEK293 cells - 0 hour (AID 1224869). Note: nearly all actives have a fitted effect of over 50% in size. In a few lines:
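Seeding of HEK293 cells together with cytotoxicity dye preceded a 5 h incubation at 37 C/5% CO2. Test compounds in DMSO were then added and fluorescence monitored across 40 h.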

Assay [16] in a line: qHTS RealTime-Glo MT Cell Viability Assay in HepG2 cells - 40 hour (AID 1224870). Note: nearly all actives have a fitted effect of over 50% in size. In a few lines: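 Real-time viability: cells seeded at 600 per well together with NanoLuc and cell-permeant prosubstrate, compounds added after 5 h incubation. Luminescence tracked at 0, 8, 16, 24, 32 and 40 h of exposure.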
Assay [17] in a line: qHTS assay to identify small molecule agonists of the constitutive androstane receptor (CAR) signaling pathway - cell viability counter screen (AID 1224836). Note: nearly all actives have a fitted effect of over 45% in size. The procedure, abridged:
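Cells were seeded and incubated 4 hrs. Compounds were added across 15 concentrations together with PK11195 at 0.75 uM final. Plates were incubated 23 hrs at 37 C. CellTiter-Fluor was added and fluorescence measured.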

Assay [18] in a line: qHTS assay to identify small molecule agonists of the estrogen related receptor signaling pathway with the pleiotropic PPARgamma coactivator (PGC) from Tox21 10K library (AID 1224842). Note: nearly all actives have a fitted effect of over 15% in size. The procedure, abridged:
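Luminescence from One-Glo (30 min, room temperature) measured after PGC/ERR cells had 18 h at 37 C with pinned compound (23 nL in DMSO). Cells had been seeded at 2,000 per well and pre-incubated 6 h.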

Assay [19] can be described thus: qHTS assay to identify small molecule agonists of the hypoxia (HIF-1) signaling pathway (AID 1224846; active = well fitted activation curve with a large enough effect in the signal ratio in the repeat runs, not every such curve was filed as active; the % refers to the signal ratio). In a few lines: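 Hypoxia-pathway activation was scored as increased beta-lactamase from an HRE-controlled reporter in ME-180 cells; plated at 2,000 cells per well with 0.5% dialyzed FBS, they were exposed 17 hrs to compounds and then given CCF4-AM.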
Assay [20] has as its target Nuclear receptor subfamily 1 group I member 3 (Homo sapiens) (UniProt Q14994). Kind of assay: qHTS assay to identify small molecule agonists of the constitutive androstane receptor (CAR) signaling pathway (AID 1224839). Note: nearly all actives have a fitted effect of over 15% in size. In a few lines:
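Cells were plated and incubated 4 hrs, then dosed with compounds at 15 concentrations. PK11195 was added to 0.75 uM final. After 24 hrs at 37 C, luciferase luminescence was measured.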

A number with no mark means an inactive call. Records with an inconclusive call do not appear. Activity calls are given as the source filed them. Unless noted, calls come from the whole dose curve; as a rule, active = well fitted curve in the direction sought with a large enough effect in the repeat runs; inconclusive = weak or mixed curves; inactive = no such curve, though single readings can be large; an effect the other way counts as inactive or inconclusive.
% is set by controls: 0 for no effect and ±100 for the full control effect.

Chain of Thyrotropin receptor (Homo sapiens) (P16473 whole entry, looked up): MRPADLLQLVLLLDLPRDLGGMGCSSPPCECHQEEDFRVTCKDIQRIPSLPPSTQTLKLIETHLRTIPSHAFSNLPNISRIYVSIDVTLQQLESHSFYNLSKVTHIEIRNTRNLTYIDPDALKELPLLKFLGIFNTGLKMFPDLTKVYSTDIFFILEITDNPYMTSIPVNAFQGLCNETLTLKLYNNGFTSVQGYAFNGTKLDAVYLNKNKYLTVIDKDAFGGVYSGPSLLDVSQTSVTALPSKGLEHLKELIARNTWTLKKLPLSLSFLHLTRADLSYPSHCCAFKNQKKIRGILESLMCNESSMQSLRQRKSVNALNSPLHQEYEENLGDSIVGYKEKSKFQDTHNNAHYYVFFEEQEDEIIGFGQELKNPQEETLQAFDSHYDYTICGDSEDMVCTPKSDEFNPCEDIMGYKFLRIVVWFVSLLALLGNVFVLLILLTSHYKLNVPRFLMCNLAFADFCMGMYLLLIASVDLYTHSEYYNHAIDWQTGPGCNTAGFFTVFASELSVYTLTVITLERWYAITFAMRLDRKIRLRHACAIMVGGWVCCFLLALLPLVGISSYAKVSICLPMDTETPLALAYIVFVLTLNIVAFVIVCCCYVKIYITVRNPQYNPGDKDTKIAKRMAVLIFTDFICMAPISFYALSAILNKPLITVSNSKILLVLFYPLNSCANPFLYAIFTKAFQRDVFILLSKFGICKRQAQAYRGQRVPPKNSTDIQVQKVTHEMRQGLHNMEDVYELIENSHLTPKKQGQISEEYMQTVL
Chain of Nuclear receptor subfamily 1 group I member 3 (Homo sapiens) (Q14994 whole entry, looked up): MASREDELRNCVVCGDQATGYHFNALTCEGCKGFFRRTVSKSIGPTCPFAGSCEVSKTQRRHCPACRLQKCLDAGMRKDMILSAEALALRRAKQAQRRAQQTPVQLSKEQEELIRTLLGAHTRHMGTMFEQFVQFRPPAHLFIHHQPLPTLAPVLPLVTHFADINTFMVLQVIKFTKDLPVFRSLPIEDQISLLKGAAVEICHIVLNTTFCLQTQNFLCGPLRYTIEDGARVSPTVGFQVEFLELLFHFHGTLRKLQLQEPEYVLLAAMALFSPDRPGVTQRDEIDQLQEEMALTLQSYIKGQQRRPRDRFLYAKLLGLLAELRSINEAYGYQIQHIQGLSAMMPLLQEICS

For the molecule `CCC(=O)O[C@]1(C(=O)SCF)[C@H](C)C[C@H]2[C@@H]3C[C@H](F)C4=CC(=O)C=C[C@]4(C)[C@@]3(F)[C@@H](O)C[C@@]21C`, the Potency entry in [1], in assay [2], in [3], in assay [4], in assay [5] and in assay [6] was “inactive” each time. In addition, the Potency result in assay [7], in assay [8], in assay [9], in [10], in assay [11] and in assay [13] was “inactive” in each case. Further, the Potency result in assay [14], in [15] and in [16] was “inactive” each time. The activity change, positive = activation in assay [12] was -0.0041% [at 42.5 µM].

Take `CC(C)S`: the Potency entry in assay [1], in assay [2], in [17], in [5], in [6] and in assay [18] was “inactive” in each case. In addition, the Potency result in assay [7], in assay [8], in assay [9], in assay [10], in assay [11] and in assay [13] was “inactive” throughout. Moreover, the Potency result in assay [14], in assay [15] and in assay [16] was “inactive” throughout. The outcome in assay [19] was inactive. Besides, the activity change, positive = activation in [12] was 3.07%.

In the case of `CC(=O)N(CC(O)CN(C(C)=O)c1c(I)c(C(=O)NCC(O)CO)c(I)c(C(=O)NCC(O)CO)c1I)c1c(I)c(C(=O)NCC(O)CO)c(I)c(C(=O)NCC(O)CO)c1I` (centres undefined), the Potency result in [1], in [2], in [17], in assay [4], in assay [20] and in assay [5] was “inactive” each time. Also, the Potency entry in assay [7], in assay [8], in [9], in assay [10], in assay [14] and in assay [15] was “inactive” in each case. For the same molecule, in assay [16], the Potency result was “inactive”.

As to `CCN(CC)C(=O)N(CC)CC`, the Potency entry in assay [1], in [2], in [17], in [4], in [20] and in assay [5] was “inactive” in each case. The Potency entry in assay [8], in assay [9], in assay [10], in assay [13], in assay [14] and in assay [15] was “inactive” each time. In addition, the Potency result in assay [16] was “inactive”. Also, in [19], the result was inactive.

Take `CCCCNc1ccc(C(=O)OCCN(CC)CC)cc1`: the Potency result in assay [1], in [2], in assay [17], in [4], in assay [5] and in assay [6] was “inactive” throughout. Moreover, the Potency result in assay [18], in [7], in assay [8], in assay [10], in assay [11] and in assay [13] was “inactive” each time. The Potency entry in [15] is “inactive”. Moreover, in [19], the result was inactive. Moreover, in assay [12], the activity change, positive = activation was -11.3% [at 42.5 µM].

`CCOC(=O)CS`: the Potency result in assay [1], in assay [2], in [17], in assay [20], in assay [5] and in [18] was “inactive” each time. Further, the Potency entry in assay [7], in assay [9], in [10], in assay [13], in assay [14] and in assay [15] was “inactive” in each case. The Potency in [4] was 56 µM (active); in assay [6], 14.1 µM (active). In addition, the result in assay [19] was inactive. Besides, in assay [12], the activity change, positive = activation was -14.3%.

For the molecule `COC(C)CCO` (centres undefined), the Potency result in assay [1], in assay [2], in assay [17], in assay [4], in assay [20] and in assay [5] was “inactive” throughout. Moreover, the Potency result in assay [7], in assay [8], in [9], in [10], in assay [14] and in [15] was “inactive” throughout. For the same molecule, the Potency entry in assay [16] is “inactive”. In addition, in assay [19], the call was inactive.

In the case of `NCCC(O)(P(=O)(O)O)P(=O)(O)O`, the Potency entry in assay [1], in assay [17], in [3], in assay [4], in assay [20] and in assay [5] was “inactive” in each case. The Potency entry in assay [6], in assay [18], in assay [7], in [8], in [9] and in [10] was “inactive” each time. The Potency entry in assay [11], in [13], in assay [14], in assay [15] and in assay [16] was “inactive” in each case. The molecule was classed as inactive in assay [19]. Besides, the activity change, positive = activation in [12] is 4.61% [at 42.5 µM].

(Values after PubChem BioAssay (Tox21).)
